Experiment [1] concerns Tov112D. The experiment is described as follows: Primary qHTS to identify gynecologic anti-cancer compounds using libraries of approved drugs and bioactive compounds (AID 1345084). Further: nearly all actives have a fitted effect of over 55% in size. Conditions: Gynecologic cancer cell panel viability, ATPlite luminescence, 48 h; series mostly up to 57.5 µM. The essentials: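 Cells, 1,000 per well, were allowed to settle for 16 h at 37 C before compound addition. Five concentrations were tested for 48 h, and viability was read by ATPlite luminescence after 15 min at room temperature.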
(In general: In qHTS, concentration-response curves come from the screen itself.)

Experiment [2] in a line: Drug repurposing screens with cells derived from glioblastoma tumor samples (AID 1345199). Further: nearly all actives have a fitted effect of over 40% in size. The conditions noted are these: GBM patient neurospheres viability, ATP luminescence, 48 h. In outline:
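Primary testing used CD133+ neurospheres from four GBM patients, seven concentrations, 48 h exposure and ATP-based viability; confirmation added three slower-growing patient lines.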

Where [3] appears, read: at 46.1 µM (top of the series), tumour line C.
The mark [4] stands for this setting: at 45.9 µM (top of the series), tumour line B.
Setting [5] is: at 45.9 µM (top of the series), tumour line D.
The mark [6] stands for this setting: at 21.2 µM (top of the series), tumour line B.
[7] abbreviates: at 21.2 µM (top of the series), tumour line D.

“And” between values parts separate entries of the source, which are not always exact repeats. Identical values can stand only once. Records with an inconclusive call do not appear. A number with no mark means an inactive call. The source made the active and inactive calls. The call rests on the fitted dose curve; in most records, active means well fitted curve in the direction sought with a large enough effect; inconclusive means small, poorly fitted or top-dose-only effect, or another doubt; inactive means no such curve, though single readings can be large; an effect the other way counts as inactive or inconclusive.
On the % scale 0 is the no-effect control and ±100 the full control effect; potency means the concentration at half of the fitted maximal effect.

For `CCc1oc2ccccc2c1C(=O)c1cc(I)c(O)c(I)c1`, in experiment [1], the Potency result is “inactive”. The activity, negative = cell killing in experiment [2] (setting [3]) is -3.24%.
`COc1ccccc1N1CCN(CCCCNC(=O)c2ccc(-c3ccc(C(C)=O)cc3)cc2)CC1`: the Potency entry in experiment [1] was “inactive”.
As to `CCCCN=C(N)N=C(N)N`, the Potency result in experiment [1] is “inactive”. For the same compound, the activity, negative = cell killing is -13.5% in experiment [2] (setting [4]), -11% in experiment [2] (setting [5]) and -8.24% in experiment [2] (setting [3]).
Take `CCc1cc(Cl)c(OC)c(C(=O)NC[C@@H]2CCCN2CC)c1O`: the Potency entry in experiment [1] was “inactive”.
As to `Cc1ccc(S(=O)(=O)NC(=O)NC2CCCC2)cc1`, the Potency result in experiment [1] is “inactive”. Moreover, the activity, negative = cell killing in experiment [2] (setting [4]) is -10.4%; in experiment [2] (setting [5]) it was -9.83%; in experiment [2] (setting [3]), -7.67%.
Take `O=C(CN1CCN(Cc2ccc3c(c2)OCO3)CC1)N1c2ccccc2Sc2ccccc21`: in experiment [1], the Potency entry is “inactive”.
On the same count and under the same terms, in the case of `NC(N)=NN=C(/C=C/c1ccc([N+](=O)[O-])o1)/C=C/c1ccc([N+](=O)[O-])o1` it was 17.8 µM (active).
Turning to `CC(=O)O[C@]1(C(C)=O)CC[C@H]2[C@@H]3C=C(C)C4=CC(=O)CC[C@]4(C)[C@H]3CC[C@@]21C`, the Potency entry in experiment [1] is “inactive”. For the same compound, the activity, negative = cell killing is -0.988% in experiment [2] (at 20 µM (top of the series), tumour line C); -20.3% in experiment [2] (setting [6]); 13.6% in experiment [2] (setting [7]).
Take `C=C[C@@]1(C)CC(=O)[C@]2(O)[C@@]3(C)[C@@H](O)CCC(C)(C)[C@@H]3[C@H](O)[C@H](OC(C)=O)[C@@]2(C)O1`: the Potency entry in experiment [1] is “inactive”. The activity, negative = cell killing in experiment [2] (setting [4]) was 7.18%; in experiment [2] (setting [3]) it was -36.3%.
With `CCN(CC)CCOC(=O)C1(c2ccccc2)CCCC1`, the Potency result in experiment [1] was “inactive”. Also, the values for the activity, negative = cell killing in experiment [2] (setting [4]), in experiment [2] (setting [5]) and in experiment [2] (setting [3]) were -21.1%, -19.5% and -29.4%, respectively.
On to `CC[C@]12CCCN3CCc4c(n(c5ccccc45)C(=O)C1)[C@@H]32`, for which the Potency in experiment [1] was 28.2 µM (active) and 31.6 µM (active); in experiment [2] (tumour line A), 6.31 µM (active). In addition, the activity, negative = cell killing in experiment [2] (setting [6]) is -16.8%; in experiment [2] (setting [7]), -29.4%.
`CC(=O)O[C@]1(C(C)=O)CC[C@H]2[C@@H]3C=C(Cl)C4=CC(=O)CC[C@]4(C)[C@H]3CC[C@@]21C`: the Potency entry in experiment [1] was “inactive”. Also, the activity, negative = cell killing in experiment [2] (setting [4]) was -21.1%.
Consider `CCCCCCCCCCCCCCC[C@H](O)[C@@H](N)CO`, for which the Potency entry in experiment [1] is “inactive”.
Consider `CNCCCCOc1ccccc1Cc1ccccc1`, for which the Potency result in experiment [1] is “inactive”.
As to `CN1CCN(C2=Nc3ccccc3Sc3ccc(Cl)cc32)CC1`, the Potency result in experiment [1] was “inactive”. The activity, negative = cell killing in experiment [2] (setting [3]) was -6.22%. Also, the figures for the Potency in experiment [2] (tumour line A) and in experiment [2] (tumour line D) were 7.94 µM (active) and 17.8 µM (active), respectively.
`O=C(NC1CCN(CCc2c[nH]c3ccccc23)CC1)c1ccccc1`: the Potency result in experiment [1] is “inactive”. Moreover, the activity, negative = cell killing in experiment [2] (setting [5]) was -28%. The values for the Potency in experiment [2] (tumour line A) and in experiment [2] (tumour line C) were 11.2 µM (active) and 20.6 µM (active), respectively.
As for `c1ccc(-c2nc[nH]c2-c2ccccc2)cc1`, the Potency entry in experiment [1] is “inactive”. Also, the activity, negative = cell killing in experiment [2] (setting [4]) is -16.2%.
Regarding `Clc1cccc(C(c2ccc3nc[nH]c3c2)n2ccnc2)c1` (configuration not stated), the Potency result in experiment [1] is “inactive”.
As for `CN(C)CCOC(=O)C(c1ccccc1)C1(O)CCCC1` (configuration not stated), the Potency entry in experiment [1] was “inactive”. The activity, negative = cell killing was -2.94% in experiment [2] (setting [4]), -18.8% in experiment [2] (setting [5]) and -22.9% in experiment [2] (setting [3]).
Taken in the same sequence, the figures for `N[C@H](C(=O)O)[C@@H](O)c1ccc(O)c(O)c1` were “inactive”, -8.13%, -33.1% and -8.89%.
`COc1ccc(CN(CCN(C)C)c2ncccn2)cc1`: in experiment [1], the Potency result is “inactive”. The activity, negative = cell killing is -6.69% in experiment [2] (setting [4]) and -7.28% in experiment [2] (setting [3]).
On to `C#C[C@]1(O)CC[C@H]2[C@@H]3[C@H](C)CC4=C(CCC(=O)C4)[C@H]3CC[C@@]21C`, for which the Potency entry in experiment [1] is “inactive”. Further, in experiment [2] (setting [4]), the activity, negative = cell killing is -14.2%. In addition, in experiment [2] (tumour line A), the Potency is 31.6 µM (active).
In the case of `N/C(=N\N=C\c1ccc(Cl)cc1)N/N=C/c1ccc(Cl)cc1`, in experiment [1], the Potency entry is “inactive”.
`O=c1[nH]c(=O)n([C@H]2C[C@H](O)[C@@H](CO)O2)cc1F`: the Potency in experiment [1] is 1 µM (active); in experiment [2] (tumour line A) it was 0.891 µM (active). The activity, negative = cell killing in experiment [2] (setting [3]) is -17.1%.
`CO[C@H]1C=CO[C@@]2(C)Oc3c(C)c(O)c4c(O)c(c(/C=N/N5CCN(C)CC5)c(O)c4c3C2=O)NC(=O)/C(C)=C\C=C[C@H](C)[C@H](O)[C@@H](C)[C@@H](O)[C@@H](C)[C@H](OC(C)=O)[C@@H]1C`: in experiment [1], the Potency entry is “inactive”.
With `CN(CCCN1c2ccccc2CCc2ccccc21)CC(=O)c1ccc(Cl)cc1`, the Potency result in experiment [1] was “inactive”.
As to `C#C[C@]1(O)CC[C@H]2[C@@H]3CCc4cc(OC)ccc4[C@H]3CC[C@@]21C`, the Potency result in experiment [1] is “inactive”. Further, the activity, negative = cell killing in experiment [2] (setting [4]) was -27.2%; in experiment [2] (setting [3]), -5.96%. The Potency in experiment [2] (tumour line A) was 39.8 µM (active).
`O=C(c1ccc(F)cc1)C1CCN(CCn2c(=S)[nH]c3ccccc3c2=O)CC1`: the Potency result in experiment [1] is “inactive”. In addition, the activity, negative = cell killing in experiment [2] (setting [4]) is -29.1%. Moreover, the values for the Potency in experiment [2] (tumour line A) and in experiment [2] (tumour line C) were 12.6 µM (active) and 20.6 µM (active), respectively.
Take `CC(C)(Cc1c[nH]c2ccccc12)NCC(O)COc1ccccc1C#N` (configuration not stated): the Potency result in experiment [1] was “inactive”.
`Cc1ccc(O)c([C@H](CCN(C(C)C)C(C)C)c2ccccc2)c1`: the Potency entry in experiment [1] is “inactive”. For the same compound, the activity, negative = cell killing is -18% in experiment [2] (setting [4]) and -1.49% in experiment [2] (setting [3]). In addition, the Potency in experiment [2] (tumour line A) is 3.98 µM (active).

Values taken from PubChem BioAssay (NCATS).
